Results filed as inconclusive are left out. The source made the active and inactive calls. Unless noted, no stated cut-off is given here; in the data, active means response above about 15%; inactive means the rest.
How the values were obtained:
[1] = rapamycin-like changes in RPL19A-GFP expression – cell-based, S. cerevisiae, multiplex flow cytometry, primary screen (AID 1862; in the data active means percent of DMSO control GFP below about 86%;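 further: lower values mimic rapamycin by blocking the RPL19A rise seen in DMSO cells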); conditions: S. cerevisiae RPL19A-GFP strain, flow cytometry fluorescence, 3 h; at 10 µM; stronger effect = lower value
[2] = TOR pathway GLN3 branch reporter MEP2-GFP changes – S. cerevisiae, multiplex flow cytometry, primary screen (AID 1867;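 active means GFP response, as percent of the DMSO control, above the screen-wide mean plus 3 SD, about 139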;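 further: median GFP channel fluorescence of barcode-gated MEP2-GFP cells measured by flow cytometry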); conditions: S. cerevisiae MEP2-GFP strain, 3 h, at 10 µM, stronger effect = higher value, 100% means same as DMSO wells
[3] = TOR pathway RTG branch CIT2 reporter changes – S. cerevisiae, GFP fusion, multiplex flow cytometry, primary screen (AID 1870;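 active means percent response above a set limit, the screen-wide mean plus 3 SD, cut at about 130% in these data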;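 further: barcoded CIT2-GFP strain pooled with four other GFP strains with rapamycin as positive control; median GFP fluorescence per well over plate mean of DMSO wells so 100% = DMSO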); conditions: S. cerevisiae CIT2-GFP expression, 3 h, at 10 µM, stronger effect = higher value
[4] = TOR pathway LAP4-GFP level changes – S. cerevisiae, multiplex flow cytometry, primary screen (AID 1873;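 active means GFP signal, as percent of the solvent control, above the screen mean plus 3 SD, about 149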); conditions: S. cerevisiae LAP4-GFP expression, 3 h, at 10 µM, stronger effect = higher value
[5] = yeast AGP1-GFP level changes, GLN3 branch – cell-based, multiplex flow cytometry, S. cerevisiae, primary screen (AID 1887;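 active means GFP signal above the screen-wide mean plus 3 SD, that is over about 124.5% of the solvent control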;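 further: AGP1-GFP fusion strain of S. cerevisiae within a five-strain barcoded multiplex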); conditions: 3 h, at 10 µM, stronger effect = higher value
[6] = reduced mouse 2C T cell binding to pMHC/ICAM-1 vesicles – MLPCN validation set, flow cytometry, LFA-1/ICAM-1 modulator project, pilot screen (AID 2523;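 active means response below a set limit, under 55% cells CD8-positive and vesicle-bound, and CD8 cells' 90th-percentile brightness under 279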;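 on vesicle binding response: mean PE anti-B7-1 fluorescence of CD8+ cells relative to row control; 100% = QL9-loaded vesicles with DMSO vehicle in the same plate row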); conditions: 2C mouse CD8+ T cells, at 7 µM, stronger effect = lower value; double positive events: measured here: CD8+/vesicle+ event percentage
[7] = target: Integrin beta-1 (Homo sapiens) + Integrin alpha-4 (Homo sapiens) (UniProt P13612+P05556); assay: alpha4beta1 integrin LIBS antibody binding reduction – U937 cells, HUTS-21 mAb, flow cytometry, validation set, VLA-4 allosteric modulator project, pilot screen (AID 2674;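 active means inhibition above 50%, about 3 SD of the validation set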;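 further: antibody binding induced by the VLA-4 ligand LDV present at three times its Kd; 0% = LDV ligand with antibody and no compound and 100% = antibody without LDV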); conditions: HUTS-21 LIBS mAb binding, at 6.7 µM, stronger effect = higher value, binding induced by LDV ligand
[8] = calorie-restriction mimetic ROS inhibitors, yeast – validation compound set, pilot screen (AID 2706;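 active means superoxide response below 65% of plate, a cut near 3 SD across the whole screen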;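 further: yeast exposed to compound for one week at 30 degrees C before staining; 100% = mean of all compound wells on the same plate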); conditions: S. cerevisiae aging, superoxide DHE fluorescence; at 10 µM; stronger effect = lower value
[9] = target: Beta-adrenergic receptor kinase 1 (Homo sapiens) (UniProt P25098); assay: GRK2 binders displacing RNA aptamer, biochemical, validation, human GRK2, bead flow cytometry (AID 488806;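 active means aptamer binding inhibition above 30%, about 3 SD of noise from non-fluorescent compounds; inactive means inhibition at or below 30%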); conditions: bead-bound GRK2, FAM-aptamer displacement, at 10 µM, stronger effect = higher value
[10] = target: Beta-2 adrenergic receptor (Homo sapiens) (UniProt P07550); assay: agonist-induced loss of surface beta2AR – cell-based, FAP fluorogen, flow cytometry, validation set, pilot screen (AID 504459;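 active means percent response above 42, roughly 3 SD of non-fluorescent test compounds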;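 further: agonist-driven loss of surface beta2AR via internalization measured by FAP dye flow cytometry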); conditions: Am2.2-beta2AR cells, at 10 µM, stronger effect = higher value
[11] = target: AP-2 complex subunit beta (Homo sapiens) (UniProt P63010); assay: beta-arrestin/AP2 interaction blockers – biochemical, validation set, GST-AP2 beads, flow cytometry, pilot screen (AID 504541;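 active means inhibition above 54%, about 3 SD of non-fluorescent compounds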;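 further: AP2 carries R879A mutation and is captured from E. coli lysate; bead-bound FITC arrestin peptide fluorescence measuring arrestin peptide binding to AP2; 0% = DMSO wells and 100% = excess unlabeled arrestin peptide control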); conditions: FITC arrestin peptide, at 10 µM, stronger effect = higher value, AP2 beta2 appendage fragment, R879A mutant
[12] = cytosolic pH regulators acting via V-ATPase – S. cerevisiae, pHLuorin, HTS validation (AID 504600); conditions: V-ATPase proton transport, at 10 µM, stronger effect = higher value;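 further: plate controls were DMSO for no effect and reference compound for full effect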
[13] = system: anti-desmoglein-3 scFv antibody binding to human DSG3; assay: blockers of pathogenic pemphigus antibody–desmoglein-3 binding – biochemical, validation compound set, bead-based, flow cytometry, pilot screen (AID 588368;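 active means binding below the plate cutoff, the plate median minus 3 SD, with a reading above zero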;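 further: signal is the median channel fluorescence of bead-bound GFP antibody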); conditions: Protein G beads, DSG3-Fc, scFv-GFP binding, at 10 µM, stronger effect = lower value
[14] = Nile Red efflux blockade in pump-expressing yeast – validation compound set, multiplex, phenotypic, pilot screen (AID 588506;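 active means efflux inhibition above 0.42, the validation set average plus 4 SD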;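 further: Nile Red retained in cells so higher fluorescence means more efflux inhibition; 0 = negative control wells and 1 = enniatin B 25 µM full block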); conditions: S. cerevisiae pump-expressing triplex, Nile Red efflux flow cytometry; at 10 µM; stronger effect = higher value; the pumps come from Candida albicans
[15] = target: ATP-binding cassette sub-family B member 6 (Homo sapiens) (UniProt Q9NP58); assay: blockers of ABCB6-driven porphyrin uptake – K562-ABCB6 cells, flow cytometry, validation set, pilot screen (AID 588550;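 active means inhibition above the screen-wide mean plus 3 SD, about 51%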;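 further: 0% = DMSO wells and 100% = benzethonium chloride 70 µM positive control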); conditions: K562-ABCB6 porphyrin accumulation, 1 h, at 10 µM, stronger effect = higher value
[16] = AML differentiation inducers, ER-HoxA9 marrow cells – cell-based, GFP/MAC1 double positive, flow cytometry, validation set, primary screen (AID 588685;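 active means differentiation response of at least 50%, scaled between solvent and reference control, from cells with both markers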;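 further: compound exposure lasts four days before antibody staining and flow analysis; 0% = DMSO wells and 100% = 5 µM fulvestrant positive control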); conditions: stronger effect = higher value, normalized: vehicle 0, fulvestrant 100

Beta-adrenergic receptor kinase 1 (Homo sapiens), sequence (P25098 whole entry, looked up): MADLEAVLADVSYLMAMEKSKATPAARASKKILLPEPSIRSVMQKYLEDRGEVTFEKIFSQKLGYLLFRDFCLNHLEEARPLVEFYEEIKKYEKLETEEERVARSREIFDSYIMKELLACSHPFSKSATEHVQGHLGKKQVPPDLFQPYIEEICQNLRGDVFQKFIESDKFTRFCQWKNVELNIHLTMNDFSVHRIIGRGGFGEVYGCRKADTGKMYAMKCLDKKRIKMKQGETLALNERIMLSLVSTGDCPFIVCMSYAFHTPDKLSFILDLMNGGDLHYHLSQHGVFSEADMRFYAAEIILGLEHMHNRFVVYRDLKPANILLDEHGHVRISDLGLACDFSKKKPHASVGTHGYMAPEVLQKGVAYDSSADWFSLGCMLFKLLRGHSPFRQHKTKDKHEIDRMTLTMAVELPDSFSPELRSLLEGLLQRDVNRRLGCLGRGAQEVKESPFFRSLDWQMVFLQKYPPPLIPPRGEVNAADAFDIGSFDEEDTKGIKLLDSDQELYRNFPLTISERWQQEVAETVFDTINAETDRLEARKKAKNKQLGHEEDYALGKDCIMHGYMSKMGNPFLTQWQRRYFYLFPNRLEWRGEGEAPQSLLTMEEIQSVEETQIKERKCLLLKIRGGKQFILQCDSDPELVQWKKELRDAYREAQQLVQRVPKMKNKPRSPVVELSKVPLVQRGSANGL
Integrin beta-1 (Homo sapiens) + Integrin alpha-4 (Homo sapiens), sequence (P05556 whole entry, looked up): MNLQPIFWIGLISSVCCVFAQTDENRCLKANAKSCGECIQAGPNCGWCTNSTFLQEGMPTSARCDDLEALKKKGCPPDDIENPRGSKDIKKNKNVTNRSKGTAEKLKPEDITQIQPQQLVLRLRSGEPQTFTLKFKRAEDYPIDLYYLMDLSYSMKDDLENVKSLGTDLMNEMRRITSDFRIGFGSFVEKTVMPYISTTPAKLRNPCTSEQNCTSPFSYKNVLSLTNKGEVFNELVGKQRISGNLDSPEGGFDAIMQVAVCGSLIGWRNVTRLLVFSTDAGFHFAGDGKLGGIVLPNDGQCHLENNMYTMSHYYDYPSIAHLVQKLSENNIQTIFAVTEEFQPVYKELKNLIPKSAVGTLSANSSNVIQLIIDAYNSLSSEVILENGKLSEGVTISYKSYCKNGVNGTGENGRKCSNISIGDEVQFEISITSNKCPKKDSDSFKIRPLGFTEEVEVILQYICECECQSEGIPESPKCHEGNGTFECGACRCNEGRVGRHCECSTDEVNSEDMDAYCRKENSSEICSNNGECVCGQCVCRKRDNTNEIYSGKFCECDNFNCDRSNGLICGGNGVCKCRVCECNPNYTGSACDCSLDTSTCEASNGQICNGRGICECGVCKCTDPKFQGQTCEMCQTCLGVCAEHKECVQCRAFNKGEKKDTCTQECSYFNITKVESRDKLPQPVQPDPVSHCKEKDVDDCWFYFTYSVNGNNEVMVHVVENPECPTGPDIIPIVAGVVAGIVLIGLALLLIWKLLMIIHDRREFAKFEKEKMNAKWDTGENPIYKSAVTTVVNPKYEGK
Integrin beta-1 (Homo sapiens) + Integrin alpha-4 (Homo sapiens), sequence (P13612 whole entry, looked up): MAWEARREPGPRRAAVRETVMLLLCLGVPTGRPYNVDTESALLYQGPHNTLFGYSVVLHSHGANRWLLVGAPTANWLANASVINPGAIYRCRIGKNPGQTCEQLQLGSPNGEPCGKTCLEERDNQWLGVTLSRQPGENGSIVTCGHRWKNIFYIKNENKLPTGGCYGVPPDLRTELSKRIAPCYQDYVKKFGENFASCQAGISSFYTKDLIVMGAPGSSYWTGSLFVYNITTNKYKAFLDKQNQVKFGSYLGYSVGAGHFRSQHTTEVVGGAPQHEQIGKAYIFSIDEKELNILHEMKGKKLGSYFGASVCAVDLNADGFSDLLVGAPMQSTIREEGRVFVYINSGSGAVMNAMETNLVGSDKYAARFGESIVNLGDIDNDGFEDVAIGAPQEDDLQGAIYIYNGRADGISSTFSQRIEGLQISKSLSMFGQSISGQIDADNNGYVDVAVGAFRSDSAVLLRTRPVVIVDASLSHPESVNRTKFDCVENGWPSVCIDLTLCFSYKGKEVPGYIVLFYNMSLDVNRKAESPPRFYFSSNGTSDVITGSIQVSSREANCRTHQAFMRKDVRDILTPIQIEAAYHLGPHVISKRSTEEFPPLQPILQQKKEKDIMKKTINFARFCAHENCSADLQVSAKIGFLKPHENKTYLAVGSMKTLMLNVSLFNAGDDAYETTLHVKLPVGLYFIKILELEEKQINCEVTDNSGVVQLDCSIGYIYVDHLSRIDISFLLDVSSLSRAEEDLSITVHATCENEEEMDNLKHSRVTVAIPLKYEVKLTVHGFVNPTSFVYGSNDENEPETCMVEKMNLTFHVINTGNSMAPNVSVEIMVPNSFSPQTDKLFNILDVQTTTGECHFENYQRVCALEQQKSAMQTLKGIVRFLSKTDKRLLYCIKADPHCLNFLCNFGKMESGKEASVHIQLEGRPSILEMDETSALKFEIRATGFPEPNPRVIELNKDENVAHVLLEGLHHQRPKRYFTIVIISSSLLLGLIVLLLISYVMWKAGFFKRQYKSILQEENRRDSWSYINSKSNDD
ATP-binding cassette sub-family B member 6 (Homo sapiens), sequence (Q9NP58 whole entry, looked up): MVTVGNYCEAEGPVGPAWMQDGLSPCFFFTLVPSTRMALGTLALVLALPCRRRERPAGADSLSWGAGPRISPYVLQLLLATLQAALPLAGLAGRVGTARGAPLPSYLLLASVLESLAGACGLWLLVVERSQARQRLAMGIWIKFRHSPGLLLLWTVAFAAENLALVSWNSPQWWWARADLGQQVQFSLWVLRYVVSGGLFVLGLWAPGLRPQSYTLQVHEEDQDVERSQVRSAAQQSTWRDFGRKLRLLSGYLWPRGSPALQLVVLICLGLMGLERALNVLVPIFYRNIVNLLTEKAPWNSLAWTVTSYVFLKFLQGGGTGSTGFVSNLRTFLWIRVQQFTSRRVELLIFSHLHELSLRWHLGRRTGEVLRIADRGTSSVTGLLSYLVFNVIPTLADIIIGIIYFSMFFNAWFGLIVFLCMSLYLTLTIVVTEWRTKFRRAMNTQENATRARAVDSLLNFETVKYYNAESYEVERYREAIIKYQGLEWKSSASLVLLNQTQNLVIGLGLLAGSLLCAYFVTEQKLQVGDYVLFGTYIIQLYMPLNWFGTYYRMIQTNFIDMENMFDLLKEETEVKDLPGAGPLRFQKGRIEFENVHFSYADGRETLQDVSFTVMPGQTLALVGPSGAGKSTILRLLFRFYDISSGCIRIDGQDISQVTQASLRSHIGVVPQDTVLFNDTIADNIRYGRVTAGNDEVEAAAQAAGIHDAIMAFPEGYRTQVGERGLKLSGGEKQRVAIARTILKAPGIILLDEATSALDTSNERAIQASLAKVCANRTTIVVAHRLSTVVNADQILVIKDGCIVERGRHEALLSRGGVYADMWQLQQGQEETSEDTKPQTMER
Beta-2 adrenergic receptor (Homo sapiens), sequence (P07550 whole entry, looked up): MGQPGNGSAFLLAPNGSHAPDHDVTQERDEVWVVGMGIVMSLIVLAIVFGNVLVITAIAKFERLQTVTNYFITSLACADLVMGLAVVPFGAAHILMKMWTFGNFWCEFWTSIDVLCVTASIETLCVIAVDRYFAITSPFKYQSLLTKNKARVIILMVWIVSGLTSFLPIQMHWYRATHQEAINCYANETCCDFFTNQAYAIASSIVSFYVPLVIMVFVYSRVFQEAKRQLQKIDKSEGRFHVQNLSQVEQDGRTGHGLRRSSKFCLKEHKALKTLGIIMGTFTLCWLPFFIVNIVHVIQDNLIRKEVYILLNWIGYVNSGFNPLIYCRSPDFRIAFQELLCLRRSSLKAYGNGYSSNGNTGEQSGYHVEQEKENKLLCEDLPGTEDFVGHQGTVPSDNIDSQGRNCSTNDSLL
AP-2 complex subunit beta (Homo sapiens), sequence (P63010 whole entry, looked up, the tested form may be a part, one chain of several): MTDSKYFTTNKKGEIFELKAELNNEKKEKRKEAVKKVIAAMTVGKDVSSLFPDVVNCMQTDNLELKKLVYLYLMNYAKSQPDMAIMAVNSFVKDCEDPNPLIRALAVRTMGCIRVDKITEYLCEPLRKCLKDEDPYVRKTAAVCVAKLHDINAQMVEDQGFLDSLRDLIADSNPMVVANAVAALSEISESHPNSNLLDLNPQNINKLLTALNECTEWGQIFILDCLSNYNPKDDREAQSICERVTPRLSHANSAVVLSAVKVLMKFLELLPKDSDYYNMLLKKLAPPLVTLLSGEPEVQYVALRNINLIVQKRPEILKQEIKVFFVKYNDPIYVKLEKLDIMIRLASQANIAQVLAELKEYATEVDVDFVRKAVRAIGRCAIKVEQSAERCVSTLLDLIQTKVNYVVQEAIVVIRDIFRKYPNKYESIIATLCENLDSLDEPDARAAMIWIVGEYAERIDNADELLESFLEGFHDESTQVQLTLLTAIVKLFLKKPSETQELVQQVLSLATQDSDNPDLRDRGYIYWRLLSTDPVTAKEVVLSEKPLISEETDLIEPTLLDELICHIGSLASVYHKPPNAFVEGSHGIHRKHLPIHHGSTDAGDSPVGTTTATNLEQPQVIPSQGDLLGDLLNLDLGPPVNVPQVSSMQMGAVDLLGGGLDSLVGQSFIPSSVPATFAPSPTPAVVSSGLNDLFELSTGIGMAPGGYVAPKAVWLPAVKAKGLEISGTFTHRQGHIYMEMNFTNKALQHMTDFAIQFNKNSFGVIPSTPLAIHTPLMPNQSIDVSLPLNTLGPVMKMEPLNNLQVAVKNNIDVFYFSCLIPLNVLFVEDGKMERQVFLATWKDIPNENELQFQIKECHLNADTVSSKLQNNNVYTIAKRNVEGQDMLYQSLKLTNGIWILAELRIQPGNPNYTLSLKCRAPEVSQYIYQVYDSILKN

C/C=C/c1ccc(OCCCCN2CC(C)CC(C)C2)c(OC)c1 (stereo not given)
inactive: percent of DMSO control GFP [1] 102% | GFP response vs DMSO [2] 107% | percent response of DMSO control [3] 106% | GFP response vs DMSO [4] 96.6% | GFP response, % of DMSO [5] 97.2% | vesicle binding response [6] 52.4% | inhibition [7] 8.88% | superoxide response (% of plate) [8] 104% | aptamer binding inhibition [9] -1% | response [10] -1.02% | inhibition [11] 39.6% | response [12] -3.37% | binding (% of control) [13] 99.7% | efflux inhibition (fraction of control) [14] 0.02 | inhibition [15] -10% | differentiation response [16] -1.71%
58.6%: double positive events [6]

CS(=O)(=O)Nc1ccc([N+](=O)[O-])cc1Oc1ccccc1
62.2%: double positive events [6]
inactive: percent of DMSO control GFP [1] 95.5% | GFP response vs DMSO [2] 97.6% | percent response of DMSO control [3] 96.4% | GFP response vs DMSO [4] 115% | GFP response, % of DMSO [5] 115% | vesicle binding response [6] 188% | inhibition [7] -8.78% | superoxide response (% of plate) [8] 106% | aptamer binding inhibition [9] 3% | response [10] -35% | inhibition [11] -2.11% | response [12] 2.46% | binding (% of control) [13] 106% | efflux inhibition (fraction of control) [14] -0.09 | inhibition [15] 5% | differentiation response [16] -8.93%

O=C(O)CCC(=O)c1ccc(-c2ccccc2)cc1
inactive: percent of DMSO control GFP [1] 102% | GFP response vs DMSO [2] 102% | percent response of DMSO control [3] 102% | GFP response vs DMSO [4] 125% | GFP response, % of DMSO [5] 108% | vesicle binding response [6] 245% | inhibition [7] -9.13% | superoxide response (% of plate) [8] 99.8% | aptamer binding inhibition [9] -1% | response [10] 11.2% | inhibition [11] 10.7% | response [12] -4.64% | binding (% of control) [13] 103% | efflux inhibition (fraction of control) [14] 0.36 | inhibition [15] 0% | differentiation response [16] -11.9%
65.4%: double positive events [6]

O=c1ccc2c(o1)/C(=C/C=C(Cl)Cl)CCC2
inactive: percent of DMSO control GFP [1] 101% | GFP response vs DMSO [2] 101% | percent response of DMSO control [3] 90.1% | GFP response vs DMSO [4] 110% | GFP response, % of DMSO [5] 84% | vesicle binding response [6] 236% | inhibition [7] -7.25% | superoxide response (% of plate) [8] 101% | aptamer binding inhibition [9] 2% | response [12] -6.24% | binding (% of control) [13] 101% | efflux inhibition (fraction of control) [14] -0.06 | inhibition [15] 6% | differentiation response [16] -10.4%
active: response [10] 62.6% | inhibition [11] 60.4%
56.9%: double positive events [6]

CC(/C=C1\SC(=O)N(CCCC(=O)O)C1=O)=C\c1ccccc1
59.5%: double positive events [6]
inactive: percent of DMSO control GFP [1] 105% | GFP response vs DMSO [2] 103% | percent response of DMSO control [3] 99% | GFP response vs DMSO [4] 124% | GFP response, % of DMSO [5] 99.3% | vesicle binding response [6] 161% | inhibition [7] 12.5% | superoxide response (% of plate) [8] 112% | aptamer binding inhibition [9] 2% | response [10] -6.06% | inhibition [11] 37.2% | response [12] -1.36% | binding (% of control) [13] 101% | efflux inhibition (fraction of control) [14] 0 | inhibition [15] 0% | differentiation response [16] 12.8%

Nc1c(C(=O)c2ccccc2)oc2ccccc12
66%: double positive events [6]
inactive: percent of DMSO control GFP [1] 101% | GFP response vs DMSO [2] 96.2% | percent response of DMSO control [3] 100% | GFP response vs DMSO [4] 93.3% | GFP response, % of DMSO [5] 74.2% | vesicle binding response [6] 198% | inhibition [7] -2.53% | superoxide response (% of plate) [8] 89.5% | aptamer binding inhibition [9] -1% | response [10] -9.17% | inhibition [11] -8.74% | response [12] 1.23% | binding (% of control) [13] 86.9% | efflux inhibition (fraction of control) [14] -0.32 | inhibition [15] -18% | differentiation response [16] 24.7%

O=C(/C=C/c1c[nH]c2ccccc12)c1cccc2ccccc12
inactive: percent of DMSO control GFP [1] 106% | GFP response vs DMSO [2] 103% | percent response of DMSO control [3] 92.9% | GFP response vs DMSO [4] 132% | GFP response, % of DMSO [5] 94.9% | vesicle binding response [6] 336% | inhibition [7] -72.8% | superoxide response (% of plate) [8] 94% | aptamer binding inhibition [9] 2% | inhibition [11] -4.72% | response [12] -1.5% | binding (% of control) [13] 100% | efflux inhibition (fraction of control) [14] 0.19 | inhibition [15] 6% | differentiation response [16] -12%
active: response [10] 63.6%
61.4%: double positive events [6]

CCOC(=O)C1CCCN(Cc2nc(Cc3cccc(F)c3)no2)C1 (stereo not given)
58.5%: double positive events [6]
inactive: percent of DMSO control GFP [1] 99.1% | GFP response vs DMSO [2] 92.6% | percent response of DMSO control [3] 92.4% | GFP response vs DMSO [4] 94.8% | GFP response, % of DMSO [5] 87.2% | vesicle binding response [6] 172% | inhibition [7] 5.61% | superoxide response (% of plate) [8] 90.5% | aptamer binding inhibition [9] -1% | response [10] 20.7% | inhibition [11] 3.77% | response [12] -3.88% | binding (% of control) [13] 106% | efflux inhibition (fraction of control) [14] 0.1 | inhibition [15] 10% | differentiation response [16] 8.59%

Cc1ccc2ncnc(NCCCCCC(=O)O)c2c1
inactive: percent of DMSO control GFP [1] 105% | GFP response vs DMSO [2] 103% | percent response of DMSO control [3] 105% | GFP response vs DMSO [4] 106% | GFP response, % of DMSO [5] 108% | vesicle binding response [6] 130% | inhibition [7] 8.29% | superoxide response (% of plate) [8] 114% | aptamer binding inhibition [9] -1% | response [10] 0.4% | inhibition [11] 13.1% | response [12] 5.01% | binding (% of control) [13] 101% | efflux inhibition (fraction of control) [14] 0.135 | inhibition [15] 4% | differentiation response [16] -14.8%
64.6%: double positive events [6]

CC(=O)C1=C(O)C(=O)N(CC(=O)O)C1c1ccccc1Cl (stereo not given)
inactive: percent of DMSO control GFP [1] 93.5% | GFP response vs DMSO [2] 136% | percent response of DMSO control [3] 88.6% | GFP response vs DMSO [4] 82.5% | GFP response, % of DMSO [5] 90.3% | vesicle binding response [6] 175% | inhibition [7] 10.3% | superoxide response (% of plate) [8] 106% | aptamer binding inhibition [9] 4% | response [10] -4% | inhibition [11] 1.11% | response [12] 0% | binding (% of control) [13] 100% | efflux inhibition (fraction of control) [14] -0.2 | inhibition [15] 13% | differentiation response [16] -4.91%
54.3%: double positive events [6]
